From PubChem BioAssay
Shown is part of a subset that was picked to be rich in hits.
Pf Dd2 inh – blocks in vitro growth of P. falciparum Dd2; P. falciparum Dd2 growth, SYBR Green, 72 h; Potency, µM (top dose mostly 28.9 µM), without a hit: at the highest dose activity, negative = inhibition, most hits filed as inhibitors; 120,000 compounds, 4.3% hits; active = well fitted inhibition curve with a large enough effect;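 also: plate controls were DMSO vehicle for no effect and reference drug for full effect; nearly all actives have a fitted effect of over 65% in size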
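Infected erythrocytes (Dd2, 0.3% parasitemia, 2.5% hematocrit final) are added to compound in RPMI-1640/Albumax II medium, grown 72 h at 37C in low oxygen, then lysed with saponin/Triton-X containing SYBR Green and read by fluorescence.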
Starred values were filed as active, the others as inactive; i = inactive; [ ] = remark or other dose. Potency is read from the fitted curve at half-maximal effect.

SMILES | Pf Dd2 inh
COCCc1noc([C@@H]2CN(C3CCCC3)C[C@H]2CO)n1 | 11%
CCN(CCOc1ccc(F)cc1)C(=O)c1cnc(NC(C)C)nc1 | -8%
c1ccc(COc2ccc(CN3CCSCC3)cc2)nc1 | -1%
CCc1ccccc1Nc1nn2c(=O)c3ccc(C(=O)NC4CCCCC4)cc3nc2s1 | -20%
COc1cccc([S+](=O)([O-])N2CCC3(C2)N=C(c2cccnc2)C(=O)N3)c1 (centres undefined) | 9%
COc1cccc(C(=O)N2CCC[C@H]2c2nc(-c3ccccc3)no2)c1 | 13%
Cc1ccccc1-c1nc2cc3c(cc2cc1CN1CCC[C@H]1CO)OCO3 | -14%
COc1cc2c(cc1Oc1ccccc1)NC(=O)C21CCN(C(=O)c2cccnc2)CC1 | i
OCC1(CN2CCCC2)CCN(Cc2ccc3ccccc3c2)CC1 | 6.3µM*
COc1ccc(Nc2nnc(-n3nc(C)cc3C)c3ccccc23)cc1 | -14%
COc1ccc2c(CNCc3cccs3)c(C(=O)O)n(Cc3ccccc3)c2c1 | -18%
Cc1cccc(CN2CCN(Cc3nc(-c4ccco4)oc3C)C(C)C2=O)c1 (centres undefined) | 13µM*
COc1ccc(CNC(=O)C2CCN(Cc3nc(-c4ccc(OC)c(OC)c4)oc3C)CC2)cc1 | -26%
CCc1noc(CN2CCOc3c(O)cc(-c4ccccc4C)cc3C2)n1 | i
O=C(Cn1cccc1-c1nc(-c2ccccc2)no1)NCc1ccccc1Cl | 10µM*
Cc1cccc(N2CCN(C(=O)c3cnn(-c4ccccc4)c3C3CCN(C(=O)OC(C)(C)C)CC3)CC2)c1C | 10µM*
O=C(c1ccccn1)N1CCC(Oc2ccc(-c3noc(-c4ccccc4)n3)cc2)C1 (centres undefined) | i[5.79 µM]
COCc1nnc2n1CCC(NC(=O)COc1ccc(Cl)cc1)CC2 (centres undefined) | 9%
COCCNC(=O)c1coc(COc2ccc3c(c2)C(c2ccc(C)cc2)N(C(=O)C2CC2)CC3)n1 (centres undefined) | i
CCOc1ccc(NC(=O)C2CCN(C(=O)c3nnn4c3COC(c3ccc(C)cc3)C4)CC2)cc1 (centres undefined) | i
Cc1cnccc1N1CCCN(C(=O)C2CCOc3ccccc3C2)CC1 (centres undefined) | i
Cc1ncc(C(=O)N(C)CC2CCCN(CCc3ccc(Cl)cc3)C2)c(=O)[nH]1 (centres undefined) | -8%
COc1ccc(CN2CCN3C(=O)N(Cc4ccc(OC)cc4)C[C@H]3C2)cc1 | -6%[44.1 µM]
CCc1ccc(S(=O)(=O)c2cn(C)c3cc(N4CCN(CC)CC4)c(F)cc3c2=O)cc1 | 260%[5.79 µM]
CN1CC(=O)N(C2CCNCC2)Cc2c(NCC3CCCCC3)ncnc21 | -3%
SMILES | Pf Dd2 inh
CC(C)CNc1ccc2c(n1)C(C)(C(=O)N1CCC1)CN(Cc1ccccc1)C2 (centres undefined) | i
CN(C)C(=O)N1CCCC(CCc2ccccc2C(F)(F)F)C1 (centres undefined) | -24%
CC(C)C1=NOC2(CCN(C(=O)C3CCCC3)CC2)C1 | -4%[44.1 µM]
Cc1cccc(-n2nnnc2S(C)(=O)=O)c1 | 11µM*
CC(C)(C)CC(=O)Nc1nc2c(s1)C[C@@H]1[C@](C)(CO)[C@H](O)CC[C@@]1(C)[C@@H]2CC(=O)NCCN1CCOCC1 | 9%
Cc1nn(-c2ccc(F)cc2)c(C)c1CN1CCCn2nc(CO)cc2C1 | 4%
COc1ccc(-c2cc(N3CCC(NC(=O)c4ccc(F)cc4F)CC3)n[nH]2)cc1 | 1.3µM*
N#Cc1cccc(CN2CCN(c3nccc(Cl)n3)C(=O)C2)c1 | -22%[44.1 µM]
O=C1C(OCC2CC2)C2(CCOCC2)N1C1CCNCC1 (centres undefined) | 11%
O=C(Nc1cc(F)cc(F)c1)c1cnc(-c2ccc(F)cc2)nc1-c1ccncc1 | 10µM*
CC(=O)NCCC(=O)N1CCCCC1C(=O)Nc1ccc(-n2nc(C)cc2C)cc1 (centres undefined) | -9%
COc1ccc(Cn2ccc3nc(C)c(C(=O)NCc4cccc(OC)c4)cc3c2=O)cc1 | -25%
Fc1ccc(-c2ccc3ncc(Nc4ncccn4)n3n2)cc1 | 1%[44.1 µM]
COc1ccc(C(=O)Nc2cc(C(F)(F)F)ccc2N2CCN(c3ccccc3)CC2)cc1OC | -7%
O=C(NC1CCCN(c2cc(-c3ccc(F)cc3)[nH]n2)C1)c1ccoc1 (centres undefined) | i
COCC(=O)N[C@H]1C[C@@H](Cc2cc(-c3ccc(OC)cc3)on2)C1(C)C | 2µM*
COc1ccccc1CCC(=O)N1CCC(Cc2nncn2C)CC1 | -8%
COc1ccc(-c2ccc3nc(-c4ccccc4Br)oc3c2)c(OC)c1OC | -2%
Cc1cc(C)cc(S(=O)(=O)c2cn(C)c3cc(N4CCCC4)c(F)cc3c2=O)c1 | i
CCCN1CCC2(CCN(C(=O)c3ccccc3F)CC2)Oc2ccccc21 | i
O=C1CC(NS(=O)(=O)N2CCCC2)CN1CCc1ccccc1 (centres undefined) | 0%
Cc1cc(C2CC(C(=O)NCc3ccco3)CN(C(=O)c3ccccc3)C2)ccc1F (centres undefined) | -5%
Cc1cccc(OCC(=O)N2CCC(c3n[nH]c(=O)n3Cc3ccc(F)cc3)CC2)c1 | 11µM*
O=C(CC(c1ccccc1)c1cccc(Cl)c1)NC1CCC(O)CC1 (centres undefined) | -5%
